Compound activity as filed in PubChem.
This is a sample that favours compounds with a hit; in the whole collection about 3% have one here.
TbPYK inhibitor = qHTS of Trypanosoma Brucei Inhibitors | AID 624173, 2012 | 410,000 tested, 0.12% active | Potency, µM (doses to about 76.8 µM), actives largely listed as inhibitors | TbPYK enzyme, Kinase-Glo Plus ATP luminescence, 45 min | pyruvate kinase (Trypanosoma brucei), Q57TT1; further: nearly all actives have a fitted effect of over 50% in size
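Luminescence from Kinase-Glo Plus, added after a 45-minute room-temperature reaction, served as the end-point read-out. The enzyme and substrate were preincubated with compound before ADP (130 uM final) initiated turnover. Concentration-effect curves came from normalized qHTS data.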
RE007 growth inh = qHTS Assay for Inhibitors of the HIV-1 protein Vpr | S. pombe RE007 Vpr strain, BacTiter-Glo ATP luminescence, 24 h | Potency, µM (top dose mostly 92.2 µM), most hits filed as inhibitors | 360,000 tested, 0.21% active; active means well fitted falling curve with a large enough effect; inconclusive means small, poorly fitted or top-dose-only effect; inactive means no such curve, though single readings can be large or run the other way; further: nearly all actives have a fitted effect of over 50% in size
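Fission yeast strain RE007, carrying one chromosomally integrated HIV-1 vpr copy, was seeded at OD 0.01 in PMG+AL medium with 23 nL pinned compound. After 24 h at 30 °C and 99% humidity, viability was read by BacTiter-Glo luminescence.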
LmPK inh = qHTS Assay for Inhibitors of Leishmania Mexicana Pyruvate Kinase (LmPK); Q27686; purified LmPK, Kinase-Glo ATP luminescence, 1 h; Potency, µM (highest dose often 57.5 µM), most hits filed as inhibitors; 290,000 tested, 0.37% active; AID 1721, 2009
Target sequence (Q27686 whole entry, looked up): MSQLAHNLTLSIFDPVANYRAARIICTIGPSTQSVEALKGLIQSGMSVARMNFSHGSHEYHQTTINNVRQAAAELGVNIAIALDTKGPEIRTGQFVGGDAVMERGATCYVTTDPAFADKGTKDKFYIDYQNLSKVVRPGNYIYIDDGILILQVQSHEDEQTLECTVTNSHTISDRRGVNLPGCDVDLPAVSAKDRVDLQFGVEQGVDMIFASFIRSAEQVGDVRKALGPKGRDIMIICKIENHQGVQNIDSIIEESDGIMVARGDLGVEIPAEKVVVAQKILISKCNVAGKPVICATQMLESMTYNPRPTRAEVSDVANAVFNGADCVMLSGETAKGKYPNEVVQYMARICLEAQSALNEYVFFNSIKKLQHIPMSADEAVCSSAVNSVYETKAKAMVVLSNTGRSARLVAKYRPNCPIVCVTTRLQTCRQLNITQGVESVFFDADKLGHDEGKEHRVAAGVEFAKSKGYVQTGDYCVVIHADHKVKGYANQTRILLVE
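qHTS format; LmPK 0.1 nM; substrates PEP 0.5 mM and ADP 0.1 mM. One-hour room-temperature incubation, then coupled luciferase luminescence; 0.5 nM enzyme wells mark activation.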
Sm TGR inh = qHTS Assay for the Inhibitors of Schistosoma Mansoni Peroxiredoxins; AID 485364, 2010; Potency, µM (titrated, usually from 114 µM), hits mostly inhibitors; Schistosoma mansoni thioredoxin glutathione reductase (TGR), Q962Y6; purified TGR, DTNB reduction, TNB absorbance 405 nm; 360,000 tested, 3% active; further: nearly all actives have a fitted effect of over 60% in size
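Kinetic colorimetric format: TGR-catalysed, NADPH-driven DTNB reduction monitored via TNB absorbance. Enzyme dispensed at 20 nM; compound exposure 15 min at room temperature before reaction start.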
Numbers stand for hits. Unless noted, the call rests on the fitted dose curve; in most records, active means well fitted curve in the direction sought with a large enough effect; inconclusive means small, poorly fitted or top-dose-only effect, or another doubt; inactive means no such curve, though single readings can be large; an effect the other way counts as inactive or inconclusive.

COC(=O)/C(=C/c1c[nH]c2ccccc12)[N+](=O)[O-] was read as TbPYK inhibitor inactive, RE007 growth inh inactive, LmPK inh inactive and Sm TGR inh 44.7µM.
Screening COc1ccc(NC(=O)c2ccc(-c3ccc([N+](=O)[O-])cc3)o2)cc1 returned TbPYK inhibitor inactive, RE007 growth inh inactive, LmPK inh inactive and Sm TGR inh inconclusive.
For COc1cc(OC)c(NC(=O)CCCn2nc(C)c3sc4ccccc4c3c2=O)cc1Cl the results were TbPYK inhibitor inactive and Sm TGR inh inactive.
O=[N+]([O-])c1ccc(/C=C2\CCC(C3=CCCC3)=C2N2CCOCC2)cc1 was read as TbPYK inhibitor inactive, RE007 growth inh inconclusive, LmPK inh inactive and Sm TGR inh 32µM.
For CN1c2ccccc2C(C)(C)C12CCCC(=O)N2 (configuration not stated) the results were TbPYK inhibitor inactive, RE007 growth inh inactive, LmPK inh inactive and Sm TGR inh 20µM.
COc1cccc(CC2(CO)CCCN(Cc3ccc(C)s3)C2)c1 (configuration not stated) was read as TbPYK inhibitor inactive, RE007 growth inh inactive, LmPK inh inactive and Sm TGR inh inactive.
For COc1ccc([C@H]2CC(=O)C[C@@H](CCn3cc(-c4ccc(F)cc4)nn3)O2)cc1 the results were TbPYK inhibitor inactive and RE007 growth inh inactive.
For CCOC(=O)C1=C(C)N(c2ccc(C)cc2)C(=O)/C1=C\c1ccc(O)c(OC)c1 the results were TbPYK inhibitor inconclusive, RE007 growth inh inactive, LmPK inh inconclusive and Sm TGR inh 3.2µM.
Screening C/C(=N\N=C(/N)SC1CC(=O)N(c2ccccc2)C1=O)c1cccs1 (configuration not stated) returned TbPYK inhibitor inactive, RE007 growth inh inactive, LmPK inh inactive and Sm TGR inh inactive.
Screening C[n+]1cc2c3c(ccc2c2ccc4cc5c(cc4c21)OCO5)OCO3 returned TbPYK inhibitor inactive.
Screening CCOC(=O)CSc1nnc(NCC(=O)OC)c(=O)[nH]1 returned TbPYK inhibitor inactive, RE007 growth inh inactive, LmPK inh inactive and Sm TGR inh 16µM.
Screening Cc1nc2ccccc2c(=O)n1-c1ccccc1Cl returned TbPYK inhibitor inactive.
Screening CCCCNC(C)(C)[P+](=O)O returned TbPYK inhibitor inactive.
`Clc1ccccc1C1Nc2cccc3cccc(c23)N1` gave TbPYK inhibitor inactive, RE007 growth inh inconclusive, LmPK inh inactive and Sm TGR inh 18µM.
CCOC(=O)C1(CC2CCCCO2)CCN(Cc2ccccc2-c2ccco2)CC1 (configuration not stated) was read as TbPYK inhibitor inactive, RE007 growth inh inactive, LmPK inh inactive and Sm TGR inh 40µM.
For Cc1ccc(Cn2ncc(Cl)c(Cl)c2=O)cc1 the results were TbPYK inhibitor inactive, RE007 growth inh inactive, LmPK inh inactive and Sm TGR inh 3.5µM.
`C#CCOCCOCCOCCNc1nc(N2CCN(C(=O)[C@H]([C@@H](C)CC)n3cc([C@@H](N)Cc4ccc(O)cc4)nn3)CC2)nc(N2CCN(C(=O)[C@H](CCCCN)n3cc([C@@H](N)CO)nn3)CC2)n1` gave LmPK inh inactive and Sm TGR inh 20µM.
Screening Cc1ccccc1-c1noc(-c2ccc(O)cc2)n1 returned TbPYK inhibitor inactive, RE007 growth inh inconclusive, LmPK inh 14µM and Sm TGR inh inactive.
Cc1c(Cl)ccc2c1NC(=O)C21NC(CCC(N)=O)[C@H]2C(=O)N(c3ccc(Cl)cc3)C(=O)[C@H]21 (some centres not stated) was read as TbPYK inhibitor inactive, RE007 growth inh inactive, LmPK inh inactive and Sm TGR inh 35µM.
CCc1ccc(C2CC(=O)N3CN(c4ccccc4)CSC3=C2C#N)cc1 (configuration not stated) was read as TbPYK inhibitor 4.5µM, RE007 growth inh inactive, LmPK inh inactive and Sm TGR inh 35µM.
Screening C/C(=C\c1ccccc1)C(=O)n1nnc2ccccc21 returned TbPYK inhibitor inactive, RE007 growth inh inactive, LmPK inh inactive and Sm TGR inh 20µM.
CCCN1C(=O)/C(=C/c2ccc(C)o2)SC1=Nc1ccc(OC)cc1 was read as TbPYK inhibitor inactive, RE007 growth inh inactive, LmPK inh inactive and Sm TGR inh 40µM.
`O=C(N/N=C\C=C\c1ccco1)c1cncc(Br)c1` gave TbPYK inhibitor inactive, RE007 growth inh inactive, LmPK inh inactive and Sm TGR inh 17.8µM.
Screening C/C=C\C=C\C(=O)Nc1cccc(C2=NOC3(C2)C[C@@H](C(N)=O)N(C(=O)C(c2ccccc2)c2ccccc2)C3)c1 (some centres not stated) returned TbPYK inhibitor inactive, RE007 growth inh inactive, LmPK inh inactive and Sm TGR inh 1.8µM.
Screening O=C(NCC1CCCO1)c1csc(Nc2cccc3ccccc23)n1 (configuration not stated) returned TbPYK inhibitor inactive, RE007 growth inh inactive, LmPK inh 14µM and Sm TGR inh inactive.
For O=[N+]([O-])c1c(NCCO)cc(N2CCCCC2)c2nonc12 the results were TbPYK inhibitor inactive, RE007 growth inh inactive, LmPK inh inactive and Sm TGR inh inactive.
`CC1(C)CC(=O)C2=C(C1)N(Cc1ccco1)C(=O)C2(NC(=O)C1CCCCC1)C(F)(F)F` (configuration not stated) gave TbPYK inhibitor inactive, RE007 growth inh inactive, LmPK inh inactive and Sm TGR inh 32µM.
CCOC(=O)C1=CC[C@@H](c2cccc(C)c2)N(S(=O)(=O)c2ccc(C)cc2)[C@H]1C(=O)OCC was read as TbPYK inhibitor inactive, RE007 growth inh inactive and Sm TGR inh inactive.
`CC1C2(C)OCC(C#N)(C(=N)O2)C1(C#N)C#N` (configuration not stated) gave LmPK inh inactive and Sm TGR inh 12.6µM.
COc1ccc(N2C(=O)/C(=C/c3ccc(OC)c(OC)c3)C(=O)NC2=S)cc1 was read as TbPYK inhibitor inconclusive, RE007 growth inh inactive, LmPK inh inactive and Sm TGR inh 10µM.
For CC(=O)c1ccc(N2C(=O)N(Cc3ccc(F)cc3)c3ccccc3S2(=O)=O)cc1 the results were TbPYK inhibitor inactive and Sm TGR inh inactive.
For Brc1ccc(-c2ccc(C3Nc4cccc5cccc(c45)N3)o2)cc1 the results were Sm TGR inh 35µM.
`COc1ccc(CNC(=O)CCc2c(C)nc3nc(CNC(=O)OC(C)(C)C)nn3c2C)cc1` gave TbPYK inhibitor inactive and Sm TGR inh inactive.
For COc1ccc(C(c2nnnn2C2CCCCC2)N2CCN(C/C=C/c3ccccc3)CC2)cc1 (configuration not stated) the results were TbPYK inhibitor inactive and RE007 growth inh inactive.
Screening Cc1ccc(CN(C)C(=O)c2cccc(S(=O)(=O)N3CCc4ccccc4C3)c2)o1 returned TbPYK inhibitor inconclusive, RE007 growth inh inactive and Sm TGR inh 28.2µM.
Screening CCc1ccccc1NC(=O)CCS(=O)(=O)c1cccc2nonc12 returned TbPYK inhibitor inactive and Sm TGR inh inactive.
CCOC(=O)C(NC(=O)CCl)(Nc1sc(C)c(CC)c1C#N)C(F)(F)F (configuration not stated) was read as TbPYK inhibitor inactive, RE007 growth inh inactive, LmPK inh inactive and Sm TGR inh 15.8µM.
